Twelve molecules from PubChem BioAssay (NCATS) can be followed below.

Each structure is given as a SMILES string. Inconclusive results are not listed. The source made the active and inactive calls. Unless noted, calls follow the shape of the dose curve; as a rule, active = well fitted curve in the direction sought with a large enough effect; inconclusive = small, poorly fitted or top-dose-only effect, or another doubt; inactive = no such curve, though single readings can be large; an effect the other way counts as inactive or inconclusive.

For assay [1], the target named is Protein phosphatase 1D (Homo sapiens) (UniProt O15297). Nature of the assay: RapidFire Mass Spectrometry qHTS Assay for Modulators of WT P53-Induced Phosphatase 1 (WIP1) (AID 1347424). Particulars: WIP1 dephosphorylation of phosphopeptide, RapidFire MS; series mostly up to 63 µM. In a few lines:
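RapidFire MS readout of dephosphorylated VEPPL-S-QETFS product, with 1 uM isotope-labelled peptide standard. Reaction: 10 nM WIP1, 2 uM phosphopeptide substrate, 5 min, room temperature, after 1 h compound preincubation; stopped with 0.5% formic acid.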

Assay [2] shares this target. The assay is described as follows: Rhodamine-PBP qHTS Assay for Modulators of WT P53-Induced Phosphatase 1 (WIP1) (AID 1347425). Particulars: recombinant WIP1, Rhodamine-PBP phosphate fluorescence, real-time; series mostly up to 57.5 µM. In a few lines: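 Steps: enzyme with Rh-PBP sensor and compounds, room-temperature incubation of 1 hr, baseline read, addition of VEPPL-pS-QETFS (10 uM final), kinetic fluorescence reads at 525/598 nm. Activity equals final minus baseline signal.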
For orientation: qHTS replaces the single test concentration by a dilution series.

Assay [3] can be described thus: Primary qHTS for inhibitors of La Crosse Virus (LACV) - induced cell death in SH-SY5Y cells (AID 1508616).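 Also: top concentration of the series differs between compounds; higher means more rescue of cells from virus-induced death.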 Particulars: SH-SY5Y LACV cytopathicity rescue, ATP luminescence, 6 d; series mostly up to 4.29 µM. The method in brief:
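Cytopathicity rescue screen: compounds pinned onto SH-SY5Y cells, which are then infected with LACV (MOI 0.01) and held 6 days at 37C. Percent activity is scaled between infected DMSO control and uninfected DMSO control.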

In assay [4] the target is Calcium and integrin-binding protein 1 (Homo sapiens) (UniProt Q99828). Nature of the assay: Primary qHTS for Identification of Calcium Integrin Binding Protein 1 (CIB1) Competitor (AID 1508620). Also: top concentration of the series differs between compounds. As to conditions: CIB1-GST / FITC-alphaIIb peptide fluorescence polarization; series mostly up to 114 µM. The method in brief: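 Fluorescence polarization competition: GST-tagged CIB1 (1 uM final) preincubated with compound 15 min at room temperature, then FITC-labelled alphaIIb peptide (100 nM final) added. After 15 min at room temperature, polarization read at Ex 480/Em 540.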
Calcium and integrin-binding protein 1 (Homo sapiens), sequence (Q99828 whole entry, looked up): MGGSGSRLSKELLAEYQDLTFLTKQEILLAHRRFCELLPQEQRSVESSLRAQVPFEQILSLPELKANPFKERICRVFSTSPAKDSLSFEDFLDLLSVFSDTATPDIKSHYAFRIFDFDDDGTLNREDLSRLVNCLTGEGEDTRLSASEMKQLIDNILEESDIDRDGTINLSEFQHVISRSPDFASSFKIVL

Assay [5] in a line: A High-Content qHTS Against Drug Library for the Identification of Small Molecules that Inhibit DYT1 Early Onset Primary Dystonia-Associated Cell Pathology (AID 1645839; calls by dose curve). As to conditions: HEK293 Flp-In EGFP-delE TorsinA, punctate imaging, 48 h; series mostly up to 46.1 µM. In a few lines:
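Cells were seeded and left for 24 h, then dosed with compound alongside tetracycline induction of mutant EGFP-TorsinA. They were incubated for 48 h, fixed in 4% paraformaldehyde, permeabilized and imaged for mislocalization (%pathology) and cell count.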

In assay [6] the target is Cytochrome P450 2C9 (Homo sapiens) (UniProt P11712). Nature of the assay: Cytochrome P450 family 2 subfamily C member 9 (CYP2C9) small molecule antagonists: luciferase biochemical (cell-free) qHTS assay (AID 1645842; active = well fitted curve in the direction sought with a large enough effect in the repeat runs; an effect the other way counts as inactive or inconclusive; also: nearly all actives have a fitted effect of over 55% in size; also: potency is read from the fitted curve at half-maximal effect). Particulars: P450-Glo CYP2C9 enzyme assay, luciferin luminescence; series mostly up to 57.4 µM. In a few lines:
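P450-Glo CYP2C9 system: proluciferin substrate with enzyme in mix containing 0.4% BSA, 10 min at room temperature, then NADPH regeneration solution added and incubated 1 h at 37C. Detection reagent stopped reaction; luminescence read after 20 min as RLU.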

Assay [7] is described as follows: Primary qHTS for inhibitors of nuclear receptor binding SET domain protein 2 (NSD2) in an isogenic RCH-ACV NSD2 p.E1099K mutant (9B) (AID 1645876). Also: nearly all actives have a fitted effect of over 70% in size. Also: potency is read from the fitted curve at half-maximal effect. Particulars: RCH-ACV (leukaemia line) NSD2 E1099K (9B) viability, CellTiter-Glo, 72 h; series mostly up to 44.9 µM.
For assay [8], the target named is Cytochrome P450 2D6 (Homo sapiens) (UniProt P10635). The assay is described as follows: Cytochrome P450 family 2 subfamily D member 6 (CYP2D6) small molecule antagonists: luciferase biochemical (cell-free) qHTS assay (AID 1645840; active = well fitted curve in the direction sought with a large enough effect in the repeat runs; an effect the other way counts as inactive or inconclusive; also: nearly all actives have a fitted effect of over 55% in size). Particulars: P450-Glo CYP2D6 enzyme, luciferin luminescence, 1 h; series mostly up to 57.4 µM. In a few lines: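 P450-Glo CYP2D6 system: proluciferin substrate converted by enzyme to luciferin, read by luminescence proportional to activity. Enzyme-substrate mix with compound 10 min at room temperature, then NADPH regeneration 1 h before detection reagent.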
Cytochrome P450 2D6 (Homo sapiens), sequence (P10635 whole entry, looked up): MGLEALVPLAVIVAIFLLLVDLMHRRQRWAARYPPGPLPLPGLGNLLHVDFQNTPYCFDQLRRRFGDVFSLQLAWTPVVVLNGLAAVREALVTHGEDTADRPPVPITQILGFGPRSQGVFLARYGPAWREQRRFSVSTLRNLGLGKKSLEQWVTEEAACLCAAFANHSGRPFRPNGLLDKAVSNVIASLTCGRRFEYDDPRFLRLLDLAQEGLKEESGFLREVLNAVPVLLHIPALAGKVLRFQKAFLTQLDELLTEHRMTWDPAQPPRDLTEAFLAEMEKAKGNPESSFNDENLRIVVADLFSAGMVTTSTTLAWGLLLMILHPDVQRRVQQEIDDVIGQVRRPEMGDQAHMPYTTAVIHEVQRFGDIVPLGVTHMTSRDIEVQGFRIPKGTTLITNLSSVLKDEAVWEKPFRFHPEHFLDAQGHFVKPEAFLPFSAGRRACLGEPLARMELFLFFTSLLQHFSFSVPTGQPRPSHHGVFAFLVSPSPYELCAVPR

Assay [9] in a line: qHTS to identify inhibitors of the type 1 interferon - major histocompatibility complex class I in skeletal muscle: primary screen against the NCATS Mechanism Interrogation Plate v5.0 (MIPE) Libary (AID 1347411). Also: nearly all actives have a fitted effect of over 65% in size. As to conditions: iHSKM cells + IFN-b, HiBiT-tagged MHC-I luminescence, 24 h; series mostly up to 45.8 µM. In a few lines:
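HLA-B HiBit myoblasts, dexamethasone-free medium + 4 ng/ml IFN-b, 24 h compound, 11-pt 1:3 from 46 uM final. Readout: Nano-Glo HiBiT lytic luminescence after 10 min lysis, RT.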

Cytochrome P450 2C9 (Homo sapiens), sequence (P11712 whole entry, looked up): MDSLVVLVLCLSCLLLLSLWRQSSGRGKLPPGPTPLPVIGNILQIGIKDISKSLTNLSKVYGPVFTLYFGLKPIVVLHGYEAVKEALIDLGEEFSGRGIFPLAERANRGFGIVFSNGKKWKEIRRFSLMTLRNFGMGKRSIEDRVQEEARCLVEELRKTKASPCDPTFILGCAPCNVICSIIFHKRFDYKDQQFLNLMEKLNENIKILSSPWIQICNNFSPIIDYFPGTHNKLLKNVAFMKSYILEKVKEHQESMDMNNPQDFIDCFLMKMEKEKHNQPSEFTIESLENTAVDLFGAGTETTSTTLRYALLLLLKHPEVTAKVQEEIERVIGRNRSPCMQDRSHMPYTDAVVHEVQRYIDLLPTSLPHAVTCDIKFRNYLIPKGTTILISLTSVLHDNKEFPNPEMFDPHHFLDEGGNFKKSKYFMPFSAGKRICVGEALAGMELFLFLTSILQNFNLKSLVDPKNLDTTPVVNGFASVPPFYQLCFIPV
Protein phosphatase 1D (Homo sapiens), sequence (O15297 whole entry, looked up): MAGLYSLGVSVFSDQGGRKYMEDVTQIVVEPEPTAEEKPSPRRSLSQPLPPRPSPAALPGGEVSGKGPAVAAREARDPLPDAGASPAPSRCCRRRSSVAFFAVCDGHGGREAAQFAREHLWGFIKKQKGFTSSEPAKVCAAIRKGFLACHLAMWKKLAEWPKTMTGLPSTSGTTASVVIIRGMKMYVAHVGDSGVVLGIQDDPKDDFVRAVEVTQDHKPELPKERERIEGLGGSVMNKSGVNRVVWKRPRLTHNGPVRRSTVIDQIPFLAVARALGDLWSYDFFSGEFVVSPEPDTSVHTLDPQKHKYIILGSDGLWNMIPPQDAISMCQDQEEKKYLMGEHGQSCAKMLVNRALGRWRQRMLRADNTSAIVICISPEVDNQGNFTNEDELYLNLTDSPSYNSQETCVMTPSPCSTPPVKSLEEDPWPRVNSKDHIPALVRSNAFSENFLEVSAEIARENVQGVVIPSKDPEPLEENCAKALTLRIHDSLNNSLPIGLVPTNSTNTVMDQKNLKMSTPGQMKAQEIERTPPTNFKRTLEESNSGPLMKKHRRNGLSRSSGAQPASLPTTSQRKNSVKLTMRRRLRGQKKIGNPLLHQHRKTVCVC

With `O=C(O)CCC(=O)c1ccc(-c2ccccc2)cc1`, the molecule was called inactive in assay [1], in [2], in assay [3] and in assay [5]. Further, the Potency entry in assay [4], in assay [6] and in [7] was “inactive” in each case.
For the molecule `C=C1CC[C@H](O)CC1=C/C=C1\CCC[C@]2(C)[C@@H]([C@H](C)/C=C/[C@H](C)C(C)C)CC[C@@H]12`, the Potency result in assay [4] and in assay [8] was “inactive” each time. Moreover, the Potency in [6] was 16.9 µM (active).
Take `CO[C@H]1O[C@@H]2O[C@@]3(C)CC[C@H]4[C@H](C)CC[C@@H]([C@H]1C)[C@@]24OO3`: the Potency entry in assay [9] and in assay [8] was “inactive” throughout. Besides, the Potency in assay [6] was 39.8 µM (active).
For `CC(=O)Nc1ccc(NC(=S)NC(=O)c2ccc(C(C)(C)C)cc2)cc1`, the Potency entry in assay [4] is “inactive”. The Potency in assay [7] was 1.83 µM (active).
As for `CC1CC(OC(=O)C(O)c2ccccc2)CC(C)(C)C1` (centres undefined), in assay [4], the Potency result is “inactive”.
In the case of `CC[C@H](CC[C@@H](C)[C@H]1CC[C@H]2[C@@H]3CC=C4C[C@@H](O)CC[C@]4(C)[C@H]3CC[C@]12C)C(C)C`, the Potency result in assay [9] and in [7] was “inactive” throughout.
Take `COc1ccc(C[C@H](C)NC[C@@H](O)c2ccc(O)c(NC=O)c2)cc1`: in assay [4], the Potency result was “inactive”.
On to `COc1ccc2nc(NC(=O)Nc3ccccc3)sc2c1`, for which the result in [1], in assay [3] and in [5] was inactive. The Potency entry in assay [4] and in assay [8] was “inactive” each time. Moreover, the Potency in assay [6] was 13.8 µM (active).
For the molecule `O=C(O)Cc1cc(I)c(Oc2ccc(O)c(I)c2)c(I)c1`, the Potency result in assay [4] is “inactive”. For the same molecule, in [7], the Potency is 20.5 µM (active).
On to `C=C1[C@H](CO)[C@@H](O)C[C@@H]1n1cnc2c(=O)[nH]c(N)nc21`, for which the Potency entry in assay [9], in assay [4], in assay [8], in assay [6] and in [7] was “inactive” each time.
As for `CC(C)=CCC/C(C)=C/CC/C(C)=C/CC/C=C(\C)CC/C=C(\C)CCC=C(C)C`, in assay [8], the Potency result was “inactive”.
Same read-out and setting: as for `CCN1C(=O)NC(c2ccccc2)C1=O` (centres undefined), the entry is “inactive”.
